Source: PubChem (National Center for Advancing Translational Sciences (NCATS))
Cycloheximide cs = counter-screen for Shiga toxin inhibitors: cycloheximide protein synthesis inhibition | cell reporter, cycloheximide protein synthesis inhibition counterscreen | max response, % | actives 12% (n = 300,000); in the data active means max response mostly above about 13%, no sharp cut-off; inactive means mostly below about 14%; further: read at 38.3 µM for the half of the compounds with a filed dose
Shiga toxin inh = blocks Shiga toxin action in Vero cells; Vero cells, Shiga toxin protein synthesis inhibition reporter; inhibition, % at 38.7 µM; actives 9.2% (n = 290,000); AID 2315; in the data active means inhibition mostly above about 28%, no sharp cut-off; inactive means mostly below about 43%
Pf growth 96h = P. falciparum growth inhibition at 96 hour, primary screen for plastid delayed-death inhibitors | P. falciparum luciferase reporter growth, 96 h | Potency, µM (series often up to 28.7 µM), most hits filed as inhibitors | actives 6.9% (n = 320,000)
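Two parasite generations (96 h, 37 C, 5% CO2) of compound exposure in infected erythrocytes (0.05% parasitemia, 2% hematocrit). Luciferase-reporter P. falciparum; decreased luminescence indicates inhibited growth, aimed at apicoplast-acting delayed death.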
NS1 function inh = influenza NS1 inhibition. actives 0.4% (n = 270,000). Potency, µM (highest dose often 46.1 µM); calls by dose curve; further: actives are rising curves; nearly all actives have a fitted effect of over 50% in size
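Growth recovery, yeast-based: influenza A NS1 expressed in S. cerevisiae causes slow growth, and suppressors are detected by OD600. The parent strain without NS1 is used as positive control.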
Pf growth 48h = inhibits P. falciparum growth in the first generation, 48 h. P. falciparum luciferase growth in erythrocytes, 48 h. Potency, µM (titrated, usually from 28.7 µM), hits mostly inhibitors. actives 5.9% (n = 310,000). AID 504832
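Firefly luciferase activity from engineered P. falciparum reports growth; inhibitors lower the luminescent signal. Cultures contained 2% hematocrit erythrocytes at 0.1% final parasitemia.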
Large screens that a line does not name were inactive. Sampled rows, rich in hits. Any-hit rate of the full collection: about 21%. Unless noted, the call rests on the fitted dose curve; in most records, active means well fitted inhibition curve with a large enough effect; inconclusive means small, poorly fitted or top-dose-only effect, or another doubt; inactive means no such curve, though single readings can be large or run the other way.

O=C(NCc1ccc(Cl)cc1)c1ncn[nH]1	none
CCCOC(=O)CC1C(=O)NCCN1C(=O)OC(C)(C)C (configuration not stated)	none
C=C1CCC[C@]2(C)C[C@H]3OC(=O)C(CN(Cc4ccc(OC)c(OC)c4)CC(C)O)[C@H]3CC12 (some centres not stated)	Pf growth 96h inconclusive, Pf growth 48h inconclusive
COC(=O)N/N=C/c1cn(Cc2c(Cl)cccc2Cl)c2ccccc12	Pf growth 96h inconclusive, Pf growth 48h inconclusive
COc1ccc2oc(C(=O)OCC(=O)N(C)CC(=O)Nc3ccc(F)cc3)c(C)c2c1	none (no result: Cycloheximide cs, Shiga toxin inh, NS1 function inh)
O=C(CN1CCCC1)Nc1ccc(OC(F)(F)F)cc1	Cycloheximide cs 19.6 (no result: Shiga toxin inh)
CC1CCc2c(C(=O)NCc3ccco3)csc2C1 (configuration not stated)	Cycloheximide cs 17
CC(C)CNC(=O)CN(c1ccccc1)S(=O)(=O)c1ccccc1[N+](=O)[O-]	Pf growth 96h 5.86µM, Pf growth 48h inconclusive
O=[N+]([O-])c1ccc(Sc2cccc[n+]2[O-])c2nonc12	Pf growth 96h 0.83µM, Pf growth 48h 2.9µM
COCCOc1nc2c(c(=O)n(C)c(=O)n2C)n1Cc1cccc(OC)c1	Pf growth 96h inconclusive (no result: Pf growth 48h)
OCCCCCN=c1cc(-c2ccccc2)oc2ccc(Cl)cc12	Cycloheximide cs 45, Shiga toxin inh 85, Pf growth 96h 13µM, Pf growth 48h inconclusive
Cc1ccc(C(=O)Nc2cccc(C(=O)O)c2)cc1	Cycloheximide cs 42, Shiga toxin inh 71 (no result: Pf growth 48h)
COc1ccc2o/c(=N\O)c(C(=O)Nc3ccccc3OC)cc2c1	none (no result: Pf growth 96h)
COc1ccccc1CCNC(=O)C(C)n1nc(C)c2c(C)n(-c3ccccc3)nc2c1=O (configuration not stated)	Pf growth 96h 12µM
Cn1ccnc1SCC(=O)Nc1cccc(S(=O)(=O)N2CCCCCC2)c1	Pf growth 96h inconclusive (no result: NS1 function inh)
CC(=O)Nc1ccc(/C=N/NC(=S)NC(C)C)cc1	Pf growth 48h inconclusive
CCC(NC(=O)c1ccccc1NC(=O)c1ccccc1)C(=O)OC (configuration not stated)	Pf growth 48h 2.1µM
CCN(CC)C(NC(=O)c1ccccc1)C(=O)c1ccccc1 (configuration not stated)	Cycloheximide cs 55
O=C(CSc1n[nH]c(-c2ccccn2)n1)Nc1ccccc1F	Pf growth 96h 10µM
CC1CCN(S(=O)(=O)c2ccc3[nH]c(=O)cc(C(=O)O)c3c2)CC1	Pf growth 96h 2.9µM
CC(C)c1ccccc1NS(=O)(=O)c1cccs1	none
CCOC(=O)c1nc(-c2ccccc2)sc1C(C)=O	Cycloheximide cs 20
Oc1ccc(/C=N/Nc2cc(N3CCCC3)nc(N3CCCC3)n2)cc1	Pf growth 96h 2.1µM, Pf growth 48h inconclusive
C=C(C)CNC(=S)NNC(=O)c1ccc(Br)cc1	Pf growth 96h inconclusive
CC(C(=O)Nc1ccc(S(=O)(=O)N2CCCC2)cc1)N1CCc2ccccc2C1 (configuration not stated)	Pf growth 96h inconclusive, Pf growth 48h 11.7µM (no result: Cycloheximide cs, Shiga toxin inh, NS1 function inh)
CC1CCN(c2ccc(NC(=O)c3ccccc3[N+](=O)[O-])cc2)CC1	none
CC12CCC(=O)N1C(C(=O)N1CCN(S(=O)(=O)c3ccc(F)c(F)c3)CC1)CS2 (configuration not stated)	Pf growth 48h inconclusive (no result: Cycloheximide cs, Shiga toxin inh, NS1 function inh)
O=C1C(=O)N(CCCO)C(c2ccc(Br)cc2)/C1=C(\O)c1ccc(Br)cc1 (configuration not stated)	none
CC(=O)Nc1ccc(C(=O)N/N=C/c2cc(Br)cc(Br)c2O)cc1	Pf growth 96h 2.9µM (no result: NS1 function inh)
COc1ccc(C(CCN2CCCC(C)C2)c2c(OC)cc(OC)c3c2OC(=O)CC3c2cc(OC)c(OC)c(OC)c2)cc1 (configuration not stated)	Pf growth 96h 10.4µM, Pf growth 48h 11.7µM
Cn1c(COc2ccc(C(=O)O)cc2)nc2ccccc21	Pf growth 96h inconclusive
Cc1ccccc1Cn1ccc(-c2ccc3c(c2)OCO3)n1	Cycloheximide cs 59.7, Shiga toxin inh 74.3
CCC(C)NC(=O)C1c2ccccc2C(=O)N(c2ccc(OC)cc2)C1c1ccc(OC)cc1 (configuration not stated)	none
O=C1CCCN1CCC(=O)N1CCCC(CO)(Cc2ccccc2)C1 (configuration not stated)	Cycloheximide cs 55, Shiga toxin inh 74, Pf growth 96h inconclusive
CC(C)(C)Nc1nc(-c2ccc3c(c2)CCN3C(=O)C2CC2)cs1	Cycloheximide cs 43.1, Shiga toxin inh 97.9
CCN(C1CCCCC1)S(=O)(=O)c1ccc(-n2cnnn2)c(C)c1	none
COc1cccc(NC(=O)CN(C2=NC3CS(=O)(=O)CC3S2)c2cccc(C)c2)c1 (configuration not stated)	Pf growth 96h inconclusive, Pf growth 48h inconclusive
